Screening results (PubChem BioAssay)
Shown are actives, neighbours in structure and some others; about 0.5% of the full set was active somewhere.
AddAB inh = less growth of phage-infected E. coli with AddAB; inhibition, % at 11.9 µM; E. coli expressing H. pylori AddAB, absorbance growth; hit rate 0.29% among 330,000; in the data active = inhibition above about 12%
Tat transport = E. coli Tat transport inhibition. inhibition, % at 10 µM. E. coli MC4100 TorA-mCherry Tat export, fluorescence. hit rate 0.036% among 340,000;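 active = mean replicate inhibition at least 50% and at least half of replicates individually reaching 50%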;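 also: exported cargo escapes ClpAP degradation while cytoplasmic cargo is degraded and loses fluorescence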
E coli growth-1 = counter-screen for AddAB inhibitors: E. coli growth inhibition | hit rate 0.27% among 330,000 | E. coli V3065 growth, OD600 absorbance, 18 h | inhibition, % at 11.9 µM;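 active = inhibition above the campaign's mean inhibition across all tested compounds plus 3 SD, cut at about 9.9% in these data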;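 also: uninfected addAB+ strain grown without phage in ampicillin broth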
phage Ecoli inh = E. coli growth loss with phage present; hit rate 0.26% among 360,000; growth absorbance; inhibition, % at 11.9 µM; AID 651602; in the data active = inhibition above about 11%
E coli growth-2 = blocks Escherichia coli growth; OD600, 23 h; active compounds read low; OD600 absorbance (concentration not given with the values); hit rate 0.21% among 330,000;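 active = OD600 absorbance below the run mean of sample wells minus 3.6 SD, in any replicate, cut at about 0.56 in these data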
AddAB confirm = growth loss of T4-infected E. coli expressing H. pylori AddAB, confirmed | shares compounds with AddAB inh | E. coli V3065 expressing H. pylori AddAB, T4 phage, OD; T4 phage with gene 2 nonsense mutations | inhibition, % at 11.9 µM | hit rate 64% among 880;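 active = mean inhibition above a set limit taken from the earlier primary screen, cut at about 13% in these data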;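 also: higher means less bacterial growth since AddAB block lets phage replicate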
RecBCD counter = AddAB counter-screen: growth loss of RecBCD+ E. coli infected with mutant T4 phage. shares compounds with AddAB inh. E. coli V66 + mutant T4 phage, OD growth. hit rate 73% among 880. inhibition, % at 11.9 µM;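 active = mean inhibition above the mean of solvent-only control wells plus 3 SD, cut at about 4% in these data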;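 also: optical density read after an 18 h incubation at 37 °C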
bact viab count = counter-screen: bacterial growth inhibition | shares compounds with AddAB inh | inhibition, % at 11.9 µM | hit rate 35% among 880 | bacterial viability, absorbance (AddAB counterscreen) | AID 488956; in the data active = inhibition above about 25%
RecBCD conf = confirmation: growth loss of phage-infected RecBCD+ E. coli (RecBCD inhibitor screen); E. coli V66 + T4 2- phage, growth OD; hit rate 45% among 890; inhibition, % at 11.9 µM; AID 651982; shares compounds with phage Ecoli inh;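 active = mean inhibition over triplicates exceeding the hit threshold derived in the original primary screen, cut at about 11% in these data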
Ecoli viability = inhibits E. coli viability, flagging RecBCD hits as nonselective; inhibition, % at 11.9 µM; absorbance (OD) growth; shares compounds with phage Ecoli inh; AID 651983; hit rate 29% among 890; in the data active = inhibition above about 20%;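 also: E. coli strain V66 grown with compound alone and no phage infection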
AddAB phage OD = growth loss of phage-infected AddAB E. coli, RecBCD counter-screen. shares compounds with phage Ecoli inh. E. coli expressing H. pylori AddAB + T4 phage, OD growth; gene 2 mutant T4, recBCD-deleted host. inhibition, % at 11.9 µM. hit rate 45% among 890. AID 651984;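 active = mean inhibition above the solvent-only control wells' mean plus 3 SD, cut at about 22% in these data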;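 also: higher means less bacterial growth from phage killing when AddAB is blocked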
Hits are given with their value; – = inactive; · = no result given.

SMILES | AddAB inh | Tat transport | E coli growth-1 | phage Ecoli inh | E coli growth-2 | AddAB confirm | RecBCD counter | bact viab count | RecBCD conf | Ecoli viability | AddAB phage OD
CCCCN(CCCC)C(=O)c1cn(CC)c2cc(N3CCN(C)CC3)c(F)cc2c1=O | 102 | 71 | 101 | 98 | 0.049 | 104 | 102 | 103 | 100 | 101 | 100
CCn1cc(C(=O)NCCN(C)C)c(=O)c2cc(F)c(N3CCN(C)CC3)cc21 | 101 | – | 98 | 96 | 0.052 | 104 | 99 | 104 | 49 | 87 | 99
COc1ccc(C)cc1NC(=O)NNC(=O)c1cc2ccccc2cc1O | 16 | – | 15 | 13 | – | 17 | 14 | – | – | – | –
O=C(Cn1cnc2ccccc21)Nc1ccc(SC(F)F)cc1 | 15 | – | 13 | 17 | – | – | 13 | – | – | – | –
CC(=O)c1cccc(NC(=O)c2ccc([N+](=O)[O-])o2)c1 | 89.0 | – | 82.8 | 16.3 | 0.443 | 101.3 | 18.6 | 70.8 | – | – | 84.4
Cc1ccccc1CN1C(C(C)C)COCCS1(=O)=O (stereo not drawn) | · | · | · | · | – | · | · | · | · | · | ·
O=C(CNCc1ccccc1Cl)Nc1cc(S(=O)(=O)N2CCOCC2)ccc1Cl | – | – | – | – | – | · | · | · | · | · | ·
COc1ccc(C2C3C(=O)N(C(C)(C)C)C(=O)C3[C@]3(Cc4ccc(Cl)cc4)C(=O)N(c4ccc(OC)cc4)C(=O)N23)cc1 (stereo partly drawn) | · | · | · | · | – | · | · | · | · | · | ·
O=C(NCc1cccs1)C1CCN(S(=O)(=O)c2cccc3cccnc23)CC1 | 17 | – | – | – | – | – | – | – | · | · | ·
Cc1cc(Cl)ccc1NNC(=O)c1cccs1 | – | – | – | – | – | · | · | · | · | · | ·
Cc1cccc(N2C(=O)CSC2=NNC(=O)c2ccc(Br)cc2)c1C | · | · | · | · | – | · | · | · | · | · | ·
O=C(NNC(=O)c1cc2cc(Br)ccc2oc1=O)c1ccc(O)cc1O | 24 | – | 23 | 18 | – | – | 14 | – | – | – | –
Oc1ccccc1C(Nc1nccs1)c1ccc2cccnc2c1O (stereo not drawn) | 13 | – | 17 | 12 | – | – | 12 | – | – | – | –
Cc1ccc(NC(=O)c2ccc(-n3cccn3)c([N+](=O)[O-])c2)cc1 | – | – | – | – | – | · | · | · | · | · | ·
CC(=O)c1cn(CC(=O)Nc2ccc(C)cc2)c2ccccc12 | 14 | – | 11 | 11 | – | – | – | – | – | – | –
S=C(NCc1ccc(Cl)cc1)Nc1ccccc1 | – | – | – | – | – | · | · | · | · | · | ·
COc1cccc(/C=C2/SC(=S)N(CC(=O)NNC(=O)c3ccccc3O)C2=O)c1 | 13 | – | – | 14 | – | 17 | 14 | – | 11 | – | –
COc1cccc(-c2cnc(C(O)c3cc(F)cc(Cl)c3)[nH]2)c1 (stereo not drawn) | · | · | · | – | · | · | · | · | · | · | ·
O=C(Cc1ccc([N+](=O)[O-])cc1)N/N=C/c1ccc([N+](=O)[O-])o1 | 21 | – | 14 | 13 | · | 75 | 7.1 | – | – | – | 67
Oc1ccc2ccccc2c1N=Nc1ccccn1 | 26 | – | 31 | 27 | – | 27 | 25 | – | 23 | 27 | 30
COc1ccccc1NC(=O)CN(Cc1ccco1)C(=O)c1ccc(=O)[nH]c1 | – | – | – | – | – | · | · | · | · | · | ·
CCOc1ccc(CN2C(=O)c3ccccc3C2C(=O)NC(C)CC)cc1OC (stereo not drawn) | – | – | – | – | – | · | · | · | · | · | ·
COc1ccc(C2=CC(=O)CC(c3ccc(OC)cc3)C2)cc1 (stereo not drawn) | 16 | – | 10 | – | · | – | – | – | · | · | ·
CC(C)(C)OC(=O)CC1CC=CCC(CC(=O)NC(CO)Cc2ccccc2)C(=O)NC(Cc2ccccc2)COC1=O (stereo not drawn) | · | · | · | · | – | · | · | · | · | · | ·
Cc1ccc(C2C3C(=O)N(c4ccccc4)C(=O)C3[C@]3(Cc4ccccc4)C(=O)N(CC4CC4)CC(=O)N23)o1 (stereo partly drawn) | · | · | · | · | – | · | · | · | · | · | ·
SMILES | AddAB inh | Tat transport | E coli growth-1 | phage Ecoli inh | E coli growth-2 | AddAB confirm | RecBCD counter | bact viab count | RecBCD conf | Ecoli viability | AddAB phage OD
CCOC(=O)C1C2COc3ccc(OC)cc3C2N2C(=O)c3cc(C)ccc3NC(=O)[C@@]12C (stereo partly drawn) | · | · | · | · | – | · | · | · | · | · | ·
CCCC[n+]1ccn(-c2nc3ccccc3nc2[N-]S(=O)(=O)c2ccccc2)c1 | – | – | – | – | – | · | · | · | · | · | ·
CCOc1ccccc1N1CCN(Cc2cccc(OC)c2O)CC1 | – | – | – | – | – | · | · | · | · | · | ·
O=C(NN1C(=O)CSC1=S)C(=O)NN1C(=O)CSC1=S | 12.4 | – | 12.1 | 12.9 | – | 33.6 | 16.0 | 28.2 | · | · | ·
CCn1nc(C(=O)O)c(=O)c2cc3c(cc21)OCO3 | 96 | – | 98 | 53 | 0.058 | 99 | 98 | 101 | 90 | 99 | 99
O=C(Nc1cccc2ccccc12)c1ccc([N+](=O)[O-])o1 | – | – | – | – | – | · | · | · | · | · | ·
O=C(CNC(=O)c1ccccc1)NN=Cc1ccc([N+](=O)[O-])o1 | · | · | · | · | – | · | · | · | · | · | ·
CCC(=O)NC(c1cc(Cl)c2cccnc2c1O)C(C)C (stereo not drawn) | 15.3 | – | 16.9 | 17.5 | – | – | 12.4 | – | – | – | –
COc1ccccc1NC(c1cccnc1)c1ccc2cccnc2c1O (stereo not drawn) | – | – | – | – | – | · | · | · | · | · | ·
Oc1cccc(C(Nc2nccs2)c2ccc3cccnc3c2O)c1 (stereo not drawn) | 18 | – | 16 | 16 | – | 19 | 17 | – | – | – | –
CCCc1cc(C(=O)Nc2ccccc2SC)no1 | 98.1 | – | 90.7 | – | – | – | – | – | · | · | ·
COc1c(N2C[C@@H]3CCCN[C@@H]3C2)c(F)cc2c(=O)c(C(=O)O)cn(C3CC3)c12 | 100 | 106 | 102 | 98 | · | 102 | 102 | 102 | 103 | 105 | 104
COc1ccc(-c2ccc3c(c2)OC(=Cc2ccsc2)C3=O)cn1 | · | · | · | · | – | · | · | · | · | · | ·
COc1ccc(C2C=CCN(C(=O)Oc3ccccc3)CC(=O)N2Cc2ccc(F)cc2)cc1 (stereo not drawn) | · | · | · | · | – | · | · | · | · | · | ·
CC(O)C1CN=C(N)N1CCc1cc(C(F)(F)F)cc(C(F)(F)F)c1 (stereo not drawn) | · | · | · | · | – | · | · | · | · | · | ·
CCc1ncc(C)[nH]1 | – | · | – | – | · | · | · | · | · | · | ·
CCOc1ccc(NC(=O)CCNC(=O)c2ccco2)cc1 | 13.5 | – | – | – | – | – | 4.7 | – | · | · | ·
